Assay results as given in the supplement of paper PMC12669032.
Several values for one entry are separate records, joined by “and”; a condition that tells them apart may be missing. Equal values may be shown once. A number with no mark means an inactive call.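 Rule for the calls: active = AUC reduced over 20% with Padj below 0.05 in at least 2 of 3 replicates; inactive = otherwise.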

What was measured:
Experiment in all cases: growth AUC relative to DMSO control (median of replicates) (fraction); higher = more growth (less inhibition), active = hit call of the paper
Conditions in all cases: 20 µM; 24 h
[1] = test system: Akkermansia muciniphila
How it was run: (§1)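 Three biological replicates, each grown on a separate day, were combined as a median for every value. In each, a gut bacterial monoculture in mGAM started at OD600 0.05 and grew anaerobically at 37 °C with 20 µM compound (1% DMSO), with OD600 read hourly over 24 h. Area under the growth curve was normalised against the plate median of solvent-only wells, or against row and column medians on the industrial chemical plate, after the minimum OD was set to 0.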

[2] = test system: Bacteroides caccae
How it was run: as §1

[3] = test system: Bacteroides clarus
How it was run: as §1

[4] = test system: Bacteroides dorei
How it was run: as §1

[5] = test system: Bacteroides stercoris
How it was run: as §1

[6] = test system: Bacteroides thetaiotaomicron
How it was run: as §1

[7] = test system: Bacteroides uniformis
How it was run: as §1

[8] = test system: Bifidobacterium longum subsp. longum
How it was run: as §1

[9] = test system: Clostridium difficile
How it was run: as §1

[10] = test system: Collinsella aerofaciens
How it was run: as §1

[11] = test system: Coprococcus comes
How it was run: as §1

[12] = test system: Escherichia coli ED1a
How it was run: as §1

[13] = test system: Escherichia coli IAI1
How it was run: as §1

[14] = test system: Eubacterium rectale
How it was run: as §1

[15] = test system: Fusobacterium nucleatum subsp. animalis
How it was run: as §1

[16] = test system: Lactobacillus gasseri
How it was run: as §1

[17] = test system: Lactobacillus paracasei
How it was run: as §1

[18] = test system: Odoribacter splanchnicus
How it was run: as §1

[19] = test system: Parabacteroides distasonis
How it was run: as §1

[20] = test system: Parabacteroides merdae
How it was run: as §1

SMILES	growth AUC [1]	growth AUC [2]	growth AUC [3]	growth AUC [4]	growth AUC [5]	growth AUC [6]	growth AUC [7]	growth AUC [8]	growth AUC [9]	growth AUC [10]	growth AUC [11]	growth AUC [12]	growth AUC [13]	growth AUC [14]	growth AUC [15]	growth AUC [16]	growth AUC [17]	growth AUC [18]	growth AUC [19]	growth AUC [20]
CC1(C)[C@H](C(=O)O[C@H](C#N)c2cccc(Oc3ccccc3)c2)[C@@H]1/C=C\C(=O)OC(C(F)(F)F)C(F)(F)F	0.955	1.01	0.976	1.02	0.92	1.03	1.01	0.931	1.03	1.07	1.03	1.01	1.1	0.984	0.986	1.12	0.984	1.03	0.994	1.01
CO/N=C(/C(=O)OC)c1ccccc1CO/N=C(\C)c1cccc(C(F)(F)F)c1	0.96	0.937	0.897	1.02	0.993	0.956	0.994	0.975	1.09	0.993	0.976	0.978	0.985	0.973	0.953	1.1	0.831	1.01	0.887	0.901
CC(C)(C)[C@@H](O)[C@H](Oc1ccc(Cl)cc1)n1cncn1	1.06	0.904	1.02	0.953	1.25	0.948	0.975	0.998	1	0.988	0.974	0.977	0.999	1.08	1.05	1.08	1.09	0.833	0.972	1.01
CC(C)OC(=O)C(C(=O)OC(C)C)=C1SCCS1	1.07	0.993	1.01	0.995	0.955	0.974	1.01	1.04	1.02	0.984	1.06	1.01	0.988	1.02	1.02	0.977	0.98	0.995	0.782 (active)	1.01
CC1(C)OC(c2ccco2)CN1C(=O)C(Cl)Cl (stereo not given)	0.918	1	0.942	1	1.03	0.992	1.02	1.03	0.956	1.02	1.03	1.01	0.994	0.803	0.934	1.07	0.976	1.05	0.99	0.968
O=P(O)(O)CCCl	1.07	0.964	1.02	0.986	1.08	1.01	1.03	1.07	0.959	0.973	1.06	1.02	1.02	1.22	1.04	0.975	1.01	1.12	1.01	1
CC1COC(Cn2cncn2)(c2ccc(Oc3ccc(Cl)cc3)cc2Cl)O1 (stereo not given)	1.03	0.868	0.898	0.91	1.12	0.854	0.839	0.938	0.881	0.977	0.72 (active)	0.979	1	0.723 (active)	0.983	0.952	0.986	0.904	0.801	0.871
C[C@@H]1C[C@@H]([C@H](O)CC2CC(=O)NC(=O)C2)C(=O)[C@@H](C)C1	1.15	1.02	1.02	0.98	1.05	1.04	0.999	1.02	1.05	0.989	1.03	1.01	1.02	0.992	1.12	0.936	1.06	1.02	0.985	1.03
Clc1c(Cl)c(Cl)c(Cl)c(Cl)c1Cl	0.994	1.01	1	1.04	1.08	1	0.992	0.981	1	1.06	1	1.01	1.01	1.02	0.98	1.07	0.936	1.03	1.03	1.03
C=CCOC(=O)C(C)(C)OC(=O)c1cc(-n2c(=O)cc(C(F)(F)F)n(C)c2=O)ccc1Cl	1.14	0.949	1.01	0.969	1.09	0.974	0.975	0.96	0.964	0.961	1	0.998	1.02	1.05	1.09	0.871	1.01	0.913	0.811	0.962
COC(=O)C(Cl)Cl	1	0.968	0.992	1	1.06	1.02	0.971	0.957	0.997	0.991	0.986	1	0.989	1	1.07	0.919	0.938	1.01	0.998	1
CNC(=O)/C(=N/OC)c1ccccc1Oc1ccccc1	0.883	1.01	0.972	0.982	1.02	0.975	0.997	0.942	1	0.998	0.989	1	0.997	0.977	0.968	1.04	1.05	0.992	0.995	0.997
ClC1=C(Cl)C2(Cl)[C@H]3[C@@H]4O[C@@H]4[C@H](Cl)[C@H]3C1(Cl)C2(Cl)Cl (single isomer, unassigned; isomer b)	1.29	0.98	0.973	0.933	0.752	0.96	0.89	1.19	1.01	0.957	0.931	0.995	0.983	0.979	0.923	0.95	0.501	1.07	1.03	0.969
O=C1C(Cl)=C(Cl)C(=O)C(Cl)=C1Cl	1.08	1.09	1.01	0.978	0.877	0.986	0.976	0.969	1.03	0.992	1.02	1.03	1.02	0.844	1.01	0.973	1.01	0.912	1.04	0.927
C=CCNC(=O)c1c([Si](C)(C)C)sc(C)c1C	0.751	0.964	0.973	0.978	0.961	0.96	0.973	0.966	0.968	0.981	0.984	0.972	1.01	0.967	0.894	1.05	0.986	0.97	1.01	0.973
O=S1OC[C@@H]2[C@H](CO1)[C@]1(Cl)C(Cl)=C(Cl)[C@@]2(Cl)C1(Cl)Cl (stereo not given in full)	0.871 and 0.977	0.96 and 1.01	0.957 and 0.941	0.965 and 0.954	0.913 and 0.734	0.959 and 0.894	0.903 and 0.899	0.963 and 0.916	0.98 and 0.994	0.99 and 0.941	0.959 and 0.955	0.995 and 0.982	0.985 and 1.03	1.07 and 0.951	0.927 and 0.887	0.974 and 0.906	1.05 and 1.01	0.949 and 0.879	0.98 and 0.937	0.977 and 0.917
